# Assay results reported in PubChem BioAssay (EPA / NIEHS).
# Results filed as inconclusive are left out. Calls of active or inactive are those of the source. The calls were made as follows, unless noted: active = hit-call score of the fitted dose curve at least 0.9, where 1 is the maximum; inactive = score below 0.9.
# Tests used:
# [1] = read-out: succinate dehydrogenase complex iron sulfur subunit B (SDHB), SDHB (gene 6390); test: LTEA_HepaRG_SDHB: Life Technologies and Expression Analysis (LTEA) Assay for succinate dehydrogenase complex iron sulfur subunit B (SDHB) using HepaRG (AID 2283528); settings: mRNA level, 48 h; actives raise or lower the signal
# How it was run: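 HepaRG cells (~100,000/well, plated 48 h) exposed in duplicate for 48 h in serum-free induction medium to 8-point half-log series from 100 uM in 0.5% DMSO; mRNA by qRT-PCR normalised to ACTB, GAPDH, POLR2A; bidirectional fit versus DMSO.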
# [2] = read-out: Signal transducer and activator of transcription 3 (Homo sapiens) (UniProt P40763); test: LTEA_HepaRG_STAT3: Life Technologies and Expression Analysis (LTEA) Assay for Signal transducer and activator of transcription (STAT3) using HepaRG (AID 2283529); settings: mRNA level, 48 h; actives raise or lower the signal
# How it was run: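 Differentiated HepaRG cells, serum-free induction medium, dosed 48 h in duplicate, 8 half-log concentrations from 100 uM in 0.5% DMSO. STAT3 mRNA by qRT-PCR, normalised to ACTB, GAPDH, POLR2A; bidirectional fit versus DMSO.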
# [3] = read-out: solute carrier (SLCO1B1), SLCO1B1 (gene 10599); test: LTEA_HepaRG_SLCO1B1: Life Technologies and Expression Analysis (LTEA) Assay for solute carrier (SLCO1B1) using HepaRG (AID 2283530); settings: mRNA level, 48 h; actives raise or lower the signal
# How it was run: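 Differentiated human HepaRG cells, plated 48 h, switched to serum-free induction medium and exposed in duplicate for 48 h to 8 half-log concentrations (top 100 uM) in 0.5% DMSO. SLCO1B1 mRNA by TaqMan qRT-PCR, normalized to ACTB/GAPDH/POLR2A.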
# [4] = read-out: sulfotransferase 2A1 (SULT2A1), SULT2A1 (gene 6822); test: LTEA_HepaRG_SULT2A1: Life Technologies and Expression Analysis (LTEA) Assay for sulfotransferase 2A1 (SULT2A1) using HepaRG (AID 2283531); settings: mRNA level, 48 h; actives raise or lower the signal
# How it was run: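 Differentiated human HepaRG cells in serum-free induction medium were exposed for 48 h to eight half-log concentrations (top 100 uM, 0.5% DMSO). SULT2A1 mRNA was measured by qRT-PCR, normalized to ACTB, GAPDH and POLR2A, and fitted bidirectionally against DMSO.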
# [5] = read-out: Transforming Growth Factor (TGFA), TGFA (gene 7039); test: LTEA_HepaRG_TGFA: Life Technologies and Expression Analysis (LTEA) Assay for Transforming Growth Factor (TGFA) using HepaRG (AID 2283532); settings: mRNA level, 48 h; actives raise or lower the signal
# How it was run: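 Differentiated HepaRG cells exposed 48 hours in serum-free induction medium, 0.5% DMSO vehicle, 8-point half-log series from 100 uM, in duplicate. TGFA mRNA by TaqMan qRT-PCR, normalised to ACTB, GAPDH, POLR2A; bidirectional fit versus DMSO.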
# [6] = read-out: Transforming Growth Factor (TGFB1), TGFB1 (gene 7040); test: LTEA_HepaRG_TGFB1: Life Technologies and Expression Analysis (LTEA) Assay for Transforming Growth Factor (TGFB1) Transporter using HepaRG (AID 2283533); settings: mRNA level, 48 h; actives raise or lower the signal
# How it was run: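 Differentiated human HepaRG cells in serum-free induction medium were exposed in duplicate for 48 h to eight concentrations (top 100 uM, half-log steps, 0.5% DMSO). TGFB1 mRNA was quantified by qRT-PCR, normalized to ACTB, GAPDH, POLR2A, and fitted bidirectionally against DMSO.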
# TIMP1, TIMP1 (gene 7076) = test: LTEA_HepaRG_TIMP1: Life Technologies and Expression Analysis (LTEA) Assay for TIMP1 using HepaRG (AID 2283534); settings: mRNA level, 48 h; actives raise or lower the signal;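 also: TaqMan qRT-PCR signal normalized to ACTB GAPDH and POLR2A housekeeping genes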
# How it was run: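 Differentiated human HepaRG cells in serum-free induction medium were exposed 48 h to chemicals (8 half-log concentrations, top 100 uM, 0.5% DMSO). TIMP1 mRNA was quantified by TaqMan qRT-PCR, normalized to ACTB/GAPDH/POLR2A; bidirectional fit versus DMSO.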
# [7] = read-out: Thyroid Hormone Responsive (THRSP), THRSP (gene 7069); test: LTEA_HepaRG_THRSP: Life Technologies and Expression Analysis (LTEA) Assay for Thyroid Hormone Responsive (THRSP) using HepaRG (AID 2283536); settings: mRNA level, 48 h; actives raise or lower the signal
# How it was run: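 Differentiated HepaRG cells treated 48 h in serum-free induction medium with 8 half-log concentrations up to 100 uM (0.5% DMSO), duplicates. THRSP mRNA by TaqMan qRT-PCR normalised to ACTB, GAPDH, POLR2A; bidirectional fit versus DMSO.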
# [8] = read-out: Cellular tumor antigen p53 (Homo sapiens) (UniProt P04637); test: LTEA_HepaRG_TP53: Life Technologies and Expression Analysis (LTEA) Assay for Tumor Protein P53 (TP53) using HepaRG (AID 2283537); settings: mRNA level, 48 h; actives raise or lower the signal
# How it was run: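 Differentiated HepaRG cells in serum-free induction medium exposed 48 h in duplicate to 8 half-log concentrations, top 100 uM, 0.5% DMSO. TP53 mRNA by TaqMan qRT-PCR (Fluidigm), normalized to ACTB, GAPDH, POLR2A; fitted bidirectionally versus DMSO.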
# [9] = read-out: UDP glucuronosyltransferase (UGT1A1), UGT1A1 (gene 54658); test: LTEA_HepaRG_UGT1A1: Life Technologies and Expression Analysis (LTEA) Assay for UDP glucuronosyltransferase (UGT1A1) using HepaRG (AID 2283538); settings: mRNA level, 48 h; actives raise or lower the signal
# How it was run: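 Readout is UGT1A1 transcript level by qRT-PCR, normalized to three housekeeping genes, after 48 h chemical treatment of HepaRG cells. Concentrations ran from 100 uM down in half-log steps with 0.5% DMSO, and gain or loss relative to DMSO was fitted.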
# [10] = read-out: UDP glucuronosyltransferase (UGT1A6), UGT1A6 (gene 54578); test: LTEA_HepaRG_UGT1A6: Life Technologies and Expression Analysis (LTEA) Assay for UDP glucuronosyltransferase (UGT1A6) using HepaRG (AID 2283539); settings: mRNA level, 48 h; actives raise or lower the signal
# How it was run: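 Human HepaRG cells were dosed for 48 h in serum-free induction medium with 0.5% DMSO vehicle, eight-point half-log series from 100 uM, in duplicate. UGT1A6 mRNA was measured by qRT-PCR, normalized to ACTB, GAPDH, POLR2A, and fitted bidirectionally against DMSO.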
# [11] = read-out: X-box binding protein 1 (XBP1), XBP1 (gene 7494); test: LTEA_HepaRG_XBP1: Life Technologies and Expression Analysis (LTEA) Assay for X-box binding protein 1 (XBP1) using HepaRG (AID 2283540); settings: mRNA level, 48 h; actives raise or lower the signal
# How it was run: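 Differentiated human HepaRG cells in serum-free induction medium were exposed in duplicate for 48 h to eight half-log concentrations up to 100 uM in 0.5% DMSO. XBP1 mRNA was quantified by qRT-PCR, normalised to ACTB, GAPDH and POLR2A, with bidirectional fitting against DMSO.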
# [12] = LTEA_HepaRG_LDH_cytotoxicity: Cytotoxicity Assessment in the Life Technologies and Expression Analysis (LTEA) Assay (AID 2283563; active = hit-call score of the fitted dose curve at least 0.9, where 1 is the maximum)
# How it was run: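 Differentiated human HepaRG cells, plated 48 h beforehand, were switched to serum-free induction medium and exposed for 48 h to eight half-log concentrations (top 100 uM) in 0.5% DMSO. LDH was measured in spent medium; activity was fitted relative to DMSO vehicle.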
# [13] = ATG_XTT_Cytotoxicity: Cytotoxicity Assessment in the Attagene TRANS-FACTORIAL HepG2 Assay (AID 2283584; active = hit-call score of the fitted dose curve at least 0.9, where 1 is the maximum)
# How it was run: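 HepG2 human liver cells, transiently transfected with multiple GAL4-UAS reporter units, were dosed and read at 24 h by XTT as cell number. Loss of signal was fitted relative to DMSO negative control baseline.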
# [14] = TOX21_p53_BLA_p2_viability: Viability Assessment in the Tox21 HCT-116 p53 Agonism Beta-lactamase Assay, Phase 2 (AID 2283591; active = hit-call score of the fitted dose curve at least 0.9, where 1 is the maximum;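 also: compound exposure lasted 16 h at 37 °C; actives lower the ATP signal meaning cytotoxicity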)
# How it was run: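 HCT116 p53-bla cells, 4000/well, dosed after 5 h plating (217-fold dilution of DMSO stocks) and incubated 16 h at 37C. Viability taken as cellular ATP by CellTiter-Glo luminescence after 30 min RT; signal loss marks cytotoxicity.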
# [15] = molecular target: Cellular tumor antigen p53 (Homo sapiens) (UniProt P04637); test: TOX21_p53_BLA_p2_ratio: Tox21 HCT-116 p53 Agonism Beta-lactamase Assay, Ratio, Phase 2 (AID 2283592; active = hit-call score of the fitted dose curve at least 0.9, where 1 is the maximum)
# Chain of Cellular tumor antigen p53 (Homo sapiens) (P04637 whole entry, looked up): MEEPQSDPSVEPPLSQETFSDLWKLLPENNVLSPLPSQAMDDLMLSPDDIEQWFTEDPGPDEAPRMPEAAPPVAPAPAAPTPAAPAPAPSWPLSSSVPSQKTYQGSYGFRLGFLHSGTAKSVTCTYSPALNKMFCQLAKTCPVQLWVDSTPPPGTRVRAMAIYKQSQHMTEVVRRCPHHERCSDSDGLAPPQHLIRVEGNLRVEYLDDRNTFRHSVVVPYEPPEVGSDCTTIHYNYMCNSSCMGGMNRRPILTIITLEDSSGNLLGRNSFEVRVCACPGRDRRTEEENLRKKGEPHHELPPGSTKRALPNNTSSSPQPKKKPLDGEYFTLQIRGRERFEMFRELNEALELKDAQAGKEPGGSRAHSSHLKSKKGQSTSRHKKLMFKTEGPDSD
# How it was run: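 HCT116 cells carrying a p53-responsive beta-lactamase reporter were plated, incubated 5 h at 37C, then dosed with compounds in DMSO (217-fold dilution) for 16 h. CCF4-AM substrate was added for 2 h at room temperature; the 460/530 nm emission ratio gave gain-of-signal activity relative to DMSO.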
# [16] = TOX21_p53_BLA_p3_viability: Viability Assessment in the Tox21 HCT-116 p53 Agonism Beta-lactamase Assay, Phase 3 (AID 2283593; active = hit-call score of the fitted dose curve at least 0.9, where 1 is the maximum;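 also: cells exposed to compound for 16 h before reading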)
# How it was run: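 HCT116 cells, 4000/well, dosed 5 h after plating by pin transfer (217-fold dilution from DMSO stock) and incubated 16 h at 37C, 5% CO2. Viability read as ATP luminescence with CellTiter-Glo after 30 min at room temperature.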
# [17] = molecular target: Cellular tumor antigen p53 (Homo sapiens) (UniProt P04637); test: TOX21_p53_BLA_p3_ratio: Tox21 HCT-116 p53 Agonism Beta-lactamase Assay, Ratio, Phase 3 (AID 2283596; active = hit-call score of the fitted dose curve at least 0.9, where 1 is the maximum)
# How it was run: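 HCT116 p53-bla cells (4000/well) given compound in DMSO (217-fold dilution) after 5 h, incubated 16 h at 37C. CCF4-AM substrate 2 h at room temperature; 460/530 nm emission ratio, gain fitted against DMSO.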
# [18] = read-out: Tumor necrosis factor receptor 1 (TNFRSF1A), TNFRSF1A (gene 7132); test: LTEA_HepaRG_TNFRSF1A: Life Technologies and Expression Analysis (LTEA) Assay for Tumor necrosis factor receptor 1 (TNFRSF1A) using HepaRG (AID 2283535); settings: mRNA level, 48 h; actives raise or lower the signal
# How it was run: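 Differentiated human HepaRG cells were exposed in duplicate for 48 h in serum-free induction medium to eight concentrations (top 100 uM, half-log steps, 0.5% DMSO). TNFRSF1A mRNA was quantified by qRT-PCR, normalized to ACTB, GAPDH and POLR2A, then fitted bidirectionally against DMSO.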
# Chain of Signal transducer and activator of transcription 3 (Homo sapiens) (P40763 whole entry, looked up): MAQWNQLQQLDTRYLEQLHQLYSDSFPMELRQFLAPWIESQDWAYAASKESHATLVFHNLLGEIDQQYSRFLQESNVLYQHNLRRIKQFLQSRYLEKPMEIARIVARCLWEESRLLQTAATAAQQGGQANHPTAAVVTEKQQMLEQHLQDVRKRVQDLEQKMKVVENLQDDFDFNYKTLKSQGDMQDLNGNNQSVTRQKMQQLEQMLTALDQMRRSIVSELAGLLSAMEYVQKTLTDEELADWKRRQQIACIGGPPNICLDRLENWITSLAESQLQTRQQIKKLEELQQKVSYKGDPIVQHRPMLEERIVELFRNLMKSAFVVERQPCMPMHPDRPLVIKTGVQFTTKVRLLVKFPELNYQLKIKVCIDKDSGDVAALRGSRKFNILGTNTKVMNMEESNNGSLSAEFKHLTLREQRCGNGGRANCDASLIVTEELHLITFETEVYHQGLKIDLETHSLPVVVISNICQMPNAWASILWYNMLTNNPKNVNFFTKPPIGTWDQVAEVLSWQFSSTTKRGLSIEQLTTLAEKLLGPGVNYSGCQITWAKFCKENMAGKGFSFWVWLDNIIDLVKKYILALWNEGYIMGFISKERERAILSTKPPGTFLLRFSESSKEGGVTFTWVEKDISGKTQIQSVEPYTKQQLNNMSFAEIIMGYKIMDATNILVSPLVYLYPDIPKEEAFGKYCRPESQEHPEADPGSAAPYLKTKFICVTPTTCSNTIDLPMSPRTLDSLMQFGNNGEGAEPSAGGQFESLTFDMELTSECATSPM
smiles,measurement,setting,value
O=C(O)CN(CC(=O)O)CC(=O)O,outcome,[1],inactive
same,outcome,[2],inactive
same,outcome,[3],inactive
same,outcome,[4],inactive
same,outcome,[5],inactive
same,outcome,[6],inactive
same,outcome,"TIMP1, TIMP1 (gene 7076)",inactive
same,outcome,[7],inactive
same,outcome,[8],inactive
same,outcome,[9],inactive
same,outcome,[10],inactive
same,outcome,[11],inactive
same,outcome,[12],inactive
same,outcome,[13],inactive
same,outcome,[14],inactive
same,outcome,[15],inactive
same,outcome,[16],inactive
same,outcome,[17],inactive
N[C@@H](Cc1c[nH]c2ccccc12)C(=O)O,outcome,[1],inactive
same,outcome,[2],inactive
same,outcome,[3],inactive
same,outcome,[4],inactive
same,outcome,[5],inactive
same,outcome,[6],inactive
same,outcome,"TIMP1, TIMP1 (gene 7076)",inactive
same,outcome,[18],inactive
same,outcome,[7],inactive
same,outcome,[9],inactive
same,outcome,[10],inactive
same,outcome,[12],inactive
same,outcome,[13],inactive
O=C1NC(=O)C(c2ccccc2)(c2ccccc2)N1,outcome,[1],inactive
same,outcome,[2],inactive
same,outcome,[3],inactive
same,AC50,[4],50 µM (active)
same,outcome,[5],inactive
same,outcome,[6],inactive
same,outcome,"TIMP1, TIMP1 (gene 7076)",inactive
same,outcome,[18],inactive
same,outcome,[7],inactive
same,AC50,[9],19.3 µM (active)
same,outcome,[10],inactive
same,outcome,[11],inactive
same,outcome,[12],inactive
same,outcome,[13],inactive
CC(N)=O,outcome,[1],inactive
same,outcome,[2],inactive
same,outcome,[3],inactive
same,outcome,[4],inactive
same,outcome,[5],inactive
same,outcome,[6],inactive
same,outcome,"TIMP1, TIMP1 (gene 7076)",inactive
same,AC50,[18],0.243 µM (active)
same,outcome,[7],inactive
same,outcome,[9],inactive
same,outcome,[10],inactive
same,outcome,[12],inactive
same,outcome,[13],inactive
Cc1occc(=O)c1O,outcome,[1],inactive
same,outcome,[2],inactive
same,outcome,[3],inactive
same,outcome,[4],inactive
same,outcome,[5],inactive
same,outcome,[6],inactive
same,outcome,"TIMP1, TIMP1 (gene 7076)",inactive
same,outcome,[18],inactive
same,outcome,[7],inactive
same,outcome,[9],inactive
same,outcome,[10],inactive
same,outcome,[12],inactive
same,outcome,[13],inactive
NC1CCCCC1,outcome,[1],inactive
same,outcome,[2],inactive
same,outcome,[3],inactive
same,outcome,[4],inactive
same,outcome,[5],inactive
same,outcome,[6],inactive
same,outcome,"TIMP1, TIMP1 (gene 7076)",inactive
same,outcome,[18],inactive
same,outcome,[7],inactive
same,outcome,[9],inactive
same,outcome,[10],inactive
same,outcome,[11],inactive
same,outcome,[12],inactive
same,outcome,[13],inactive
O=C(Oc1ccccc1)c1cccc(C(=O)Oc2ccccc2)c1,outcome,[1],inactive
same,outcome,[2],inactive
same,outcome,[3],inactive
same,outcome,[4],inactive
same,outcome,[5],inactive
same,outcome,[6],inactive
same,outcome,"TIMP1, TIMP1 (gene 7076)",inactive
same,outcome,[18],inactive
same,outcome,[7],inactive
same,outcome,[9],inactive
same,outcome,[10],inactive
same,outcome,[12],inactive
same,outcome,[13],inactive
CCCCCCC(CCCCCCCCCCC(=O)OCC(COC(C)=O)OC(C)=O)OC(C)=O (stereo not given),outcome,[1],inactive
same,outcome,[2],inactive
same,outcome,[3],inactive
same,outcome,[4],inactive
same,outcome,[5],inactive
same,outcome,[6],inactive
same,outcome,"TIMP1, TIMP1 (gene 7076)",inactive
same,outcome,[7],inactive
same,outcome,[8],inactive
same,outcome,[9],inactive
same,outcome,[10],inactive
same,outcome,[11],inactive
same,outcome,[12],inactive
same,outcome,[13],inactive
same,outcome,[15],inactive
CC(=O)O,outcome,[1],inactive
same,outcome,[2],inactive
same,outcome,[3],inactive
same,outcome,[4],inactive
same,outcome,[5],inactive
same,outcome,[6],inactive
same,outcome,"TIMP1, TIMP1 (gene 7076)",inactive
same,outcome,[18],inactive
same,outcome,[7],inactive
same,outcome,[9],inactive
same,outcome,[10],inactive
same,outcome,[13],inactive
